The results in this text go back to PubChem BioAssay (EPA / NIEHS).

Molecules are shown by their SMILES. Results filed as inconclusive are left out. A structure can be active in one record and inactive in another. Activity calls are given as the source filed them. The calls were made as follows, unless noted: active = hit-call score of the fitted dose curve at least 0.9, where 1 is the maximum; inconclusive = response in the unintended direction; inactive = score below 0.9.

Sequence of Estrogen receptor (Homo sapiens) (P03372 whole entry, looked up): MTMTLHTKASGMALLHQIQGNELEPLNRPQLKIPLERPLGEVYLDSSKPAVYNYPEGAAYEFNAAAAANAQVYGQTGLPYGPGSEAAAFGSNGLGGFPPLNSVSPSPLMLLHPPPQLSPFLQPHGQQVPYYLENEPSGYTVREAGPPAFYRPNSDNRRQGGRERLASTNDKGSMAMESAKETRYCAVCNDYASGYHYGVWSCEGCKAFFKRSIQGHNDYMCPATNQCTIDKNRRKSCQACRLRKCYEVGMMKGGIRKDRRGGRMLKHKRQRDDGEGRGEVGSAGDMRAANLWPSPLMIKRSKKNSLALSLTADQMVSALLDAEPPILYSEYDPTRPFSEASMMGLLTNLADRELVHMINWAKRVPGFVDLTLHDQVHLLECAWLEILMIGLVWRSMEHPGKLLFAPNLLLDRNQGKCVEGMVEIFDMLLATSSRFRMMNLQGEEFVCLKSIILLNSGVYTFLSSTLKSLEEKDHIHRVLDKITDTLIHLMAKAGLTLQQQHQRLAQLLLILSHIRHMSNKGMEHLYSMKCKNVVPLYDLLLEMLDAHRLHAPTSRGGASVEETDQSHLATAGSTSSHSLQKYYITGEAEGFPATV

Tested on in one assay: not listed separately
As to the kind of experiment: CCTE_Deisenroth_AIME_384WELL_CTox_Inactive: Cytotoxicity Assessment (CTOX) in CCTE's 384-well Estrogen Receptor Transactivation Assay without AIME metabolic competence (metabolism negative), Deisenroth Lab (AID 2284039).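 Also: cell viability via live-cell protease substrate cleaved to fluorescent probe; loss of fluorescence signal means loss of viability.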 In outline: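 VM7Luc4E2 human breast cells received conditioned medium from a 2 h incubation of chemical with alginate-water microspheres (no S9), then were exposed 24 h. Viability was read as protease-substrate cleavage to a fluorescent probe; loss of signal was fitted bidirectionally over 0.002–200 uM.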
With `OCC1CO1` (centres undefined), the call was inactive.

Turning to `c1ccc(OP(Oc2ccccc2)Oc2ccccc2)cc1`, the result was inactive.

Regarding `Nc1ccc2ccccc2c1`, the outcome was inactive.

For the compound `Nc1ccc(Cl)cc1`, the compound was called inactive.

In the case of `CCCCN(CC)C(=O)SCCC`, the call was inactive.

As for `CCCCc1ccccc1`, the compound was classed as inactive.

Turning to `CCOP(=S)(Oc1ccc([N+](=O)[O-])cc1)c1ccccc1` (centres undefined), the outcome was inactive.

Take `ClC(Cl)c1ccccc1`: the result was inactive.

Regarding `CCOC(=O)c1ccccc1C(=O)OCC`, the compound was called inactive.

With `COCCOCCO`, the result was inactive.

As for `CCCCN(CCCC)SN(C)C(=O)Oc1cccc2c1OC(C)(C)C2`, the call was inactive.

Take `O=[N+]([O-])c1ccccc1`: the outcome was inactive.

`CCN(CC)c1ccccc1`: the call was inactive.

`CCCCc1ccc(O)cc1`: the outcome was inactive.

Regarding `CCCCC(CC)COP(=O)(Oc1ccccc1)Oc1ccccc1` (centres undefined), the compound was classed as inactive.

For the compound `c1ccc2c(c1)Nc1ccccc1S2`, the outcome was inactive.

Take `CCCCN(CCCC)N=O`: the compound was classed as inactive.

Tested on in another assay: not listed separately
Kind of assay: CCTE_Shafer_MEA_dev_active_electrodes_number: CCTE's Neural Network Formation Assay for Number of Active Electrodes, Shafer Lab (AID 2284040).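 As to AC50: potency for loss of active electrodes versus DMSO so lower counts are hits.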 In outline: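 Rat cortical primary cultures, 1.5 x 10^5 cells/well, PEI-coated MEA, laminin drop. Continuous exposure DIV 0–12; full media/compound change DIV 5, 9. Readout: electrodes with mean firing ≥5 spikes/min; AUC across days; loss vs DMSO.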
On to `c1ccc(OP(Oc2ccccc2)Oc2ccccc2)cc1`, for which the result was inactive.

As a reminder, the AC50 is the concentration giving half of the maximal activity seen. For `ClC1=C(Cl)C2(Cl)C3C(Cl)C(Cl)CC3C1(Cl)C2(Cl)Cl` (centres undefined), the AC50 is 5.54 µM (active).

Turning to `CC(C)(C)c1ccccc1OP(=O)(Oc1ccccc1)Oc1ccccc1`, the AC50 is 24.3 µM (active) and the outcome was inactive.

For the compound `CCC1(c2ccccc2)C(=O)N=C(O)NC1=O` (centres undefined), the call was inactive.

In the case of `CCCCC(CC)COP(=O)(Oc1ccccc1)Oc1ccccc1` (centres undefined), the compound was called inactive.

Consider `CCOc1ccc(C(C)(C)COCc2cccc(Oc3ccccc3)c2)cc1`, for which the AC50 was 10 µM (active).

The next assay deals with Estrogen receptor (Homo sapiens) (UniProt P03372). As to the kind of experiment: CCTE_Deisenroth_AIME_384WELL_LUC_Shift: CCTE's 384-well Estrogen Receptor Transactivation Assay with AIME metabolic competence data shift (ERTA luciferase; difference in metabolism positive and negative), Deisenroth Lab (AID 2284041; active = hit-call score of the fitted dose curve at least 0.9, where 1 is the maximum; inactive = score below 0.9;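 also: shift is response with S9 minus without S9 so positive means metabolism raised ER signal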). In outline:
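Test chemicals (0.002–200 uM, 10-point) were pre-incubated 2 h with alginate microspheres containing phenobarbital/beta-naphthoflavone-induced male Sprague Dawley rat liver S9 or water, then medium was transferred to VM7Luc4E2 cells for 24 h luciferase readout; shift = S9-positive minus S9-negative normalized response.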
`CCC(C)(C)c1ccc(O)cc1`: the AC50 was 0.0296 µM (active).

Take `[N-]=[N+]=[N-]`: the outcome was inactive.

For `OCC1CO1` (centres undefined), the result was inactive.

Regarding `c1ccc(OP(Oc2ccccc2)Oc2ccccc2)cc1`, the AC50 is 60.5 µM (active).

For the compound `Nc1ccc2ccccc2c1`, the outcome was inactive.

For the compound `Nc1ccc(Cl)cc1`, the outcome was inactive.

Take `CCCCN(CC)C(=O)SCCC`: the outcome was inactive.

With `CCCCc1ccccc1`, the outcome was inactive.

As to `CCOP(=S)(Oc1ccc([N+](=O)[O-])cc1)c1ccccc1` (centres undefined), the result was inactive.

As to `ClC(Cl)c1ccccc1`, the outcome was inactive.

On to `CCOC(=O)c1ccccc1C(=O)OCC`, for which the AC50 was 45.2 µM (active).

Consider `COCCOCCO`, for which the outcome was inactive.

In the case of `CC(Cl)(Cl)C(=O)O`, the result was inactive.

As to `CCCCN(CCCC)SN(C)C(=O)Oc1cccc2c1OC(C)(C)C2`, the result was inactive.

On to `O=[N+]([O-])c1ccccc1`, for which the outcome was inactive.

For the compound `CCN(CC)c1ccccc1`, the result was inactive.

Consider `CCCCc1ccc(O)cc1`, for which the outcome was inactive.

As for `CCCCC(CC)COP(=O)(Oc1ccccc1)Oc1ccccc1` (centres undefined), the result was inactive.

As for `c1ccc2c(c1)Nc1ccccc1S2`, the result was inactive.

For the compound `CCCCN(CCCC)N=O`, the AC50 was 77.6 µM (active).
